Assay results published in the supplement of paper PMC9925115.
Counter-ions that a name gives are not always drawn. ± gives the uncertainty stated by the source.

Test system: FLX1
Assay: cell viability z-score within plate (CellTiter-Glo), mean of 3 biological replicates; higher = higher viability relative to plate (less growth inhibition)
Settings: 2 µM; time (hr): 120
Procedure: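 FLX1 fibrolamellar carcinoma cells (DNAJB1-PRKACA fusion), 600 cells/well in 384-well plates, treated with a Selleck kinase inhibitor library (L1200) at 2 uM for 5 days (120 hr); viability by CellTiter-Glo. A z-score was computed within each plate and averaged over three biological replicates.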

Row | Compound | cell viability z-score within plate
1 | O=C(NOCC1CC1)c1ccc(F)c(F)c1Nc1ccc(I)cc1Cl | 0.606 ± 0.25
2 | CN1CCCN(C(=O)c2cccc(-c3ccc(/C=C4/C(=O)Nc5ccc(Cl)cc54)o3)c2)CC1 | 0.408 ± 0.47
3 | CO[C@H]1C[C@@H]2CC[C@@H](C)[C@@](O)(O2)C(=O)C(=O)N2CCCC[C@H]2C(=O)O[C@H]([C@H](C)C[C@@H]2CC[C@@H](OP(C)(C)=O)[C@H](OC)C2)CC(=O)[C@H](C)/C=C(\C)[C@@H](O)[C@@H](OC)C(=O)[C@H](C)C[C@H](C)/C=C/C=C/C=C/1C [Ridaforolimus (Deforolimus, MK-8669)] | -0.102 ± 0.36
4 | Oc1cccc(-c2nc(N3CCOCC3)c3oc4ncccc4c3n2)c1 | -0.163 ± 0.28
5 | Cc1cc2c(F)c(Oc3ncnn4cc(OC[C@@H](C)OC(=O)[C@H](C)N)c(C)c34)ccc2[nH]1 | 0.531 ± 0.22
6 | C=CC(=O)Nc1cccc(Nc2nc(Nc3ccc(NC4CN(CCF)C4)cc3OC)ncc2C(F)(F)F)c1 | -0.00318 ± 1.3
7 | COc1c(C)c(C(=O)c2ccc(N)c(C(=O)O)c2)n2ccccc12 | 0.661 ± 0.44
8 | CC[C@@H]1C(=O)N(C)c2cnc(Nc3ccc(C(=O)N[C@H]4CC[C@H](N5CCN(CC6CC6)CC5)CC4)cc3OC)nc2N1C(C)C [Volasertib (BI 6727)] | -0.186 ± 0.53
9 | N[C@@H]1CCCN(c2c(/C=C3\SC(=O)NC3=O)cccc2-c2ccccc2)C1 | 0.166 ± 0.49
10 | CS(=O)(=O)CCNCc1ccc(-c2ccc3ncnc(Nc4ccc(OCc5cccc(F)c5)c(Cl)c4)c3c2)o1 | 0.842 ± 0.23
11 | O=C(NCc1ccccc1)c1csc(Nc2ccncn2)n1 [Thiazovivin] | -0.686 ± 0.81
12 | COc1ccc(-c2ccc3c(N4CCOC[C@@H]4C)nc(N4CCOC[C@@H]4C)nc3n2)cc1CO | 0.926 ± 0.45
13 | COc1ccccc1-c1cc(Nc2cccc(CS(N)(=O)=O)c2)ncn1 | 0.545 ± 1.1
14 | COC(=O)c1ccc2c(c1)NC(=O)/C2=C(\Nc1ccc(N(C)C(=O)CN2CCN(C)CC2)cc1)c1ccccc1 [Nintedanib (BIBF 1120)] | 0.242 ± 0.43
15 | COc1cc(Nc2ncc(F)c(Nc3ccc4c(n3)NC(=O)C(C)(C)O4)n2)cc(OC)c1OC | 0.701 ± 0.4
16 | Cc1cc2c(F)c(Oc3ncnn4cc(OC[C@@H](C)O)c(C)c34)ccc2[nH]1 | -1.45 ± 0.81
17 | Clc1ccc(C2(c3ccc(-c4cn[nH]c4)cc3)CCNCC2)cc1 | 0.815 ± 0.24
18 | O=C1NC(=O)C(=Cc2ccc(-c3ccc(F)cc3)o2)S1 (stereo in doubt) | 0.244 ± 0.32
19 | O=C1NC(=O)/C(=C/c2ccc(-c3ccc(F)cc3O)o2)S1 | 1.21 ± 0.57
20 | O=c1cc(-c2cccc3c2Sc2ccccc2S3)oc(N2CCOCC2)c1 | 0.731 ± 0.28

Row | Compound | cell viability z-score within plate
21 | CC(C)(C)c1cc(/C=C(\C#N)C(N)=S)cc(C(C)(C)C)c1O [Tyrphostin AG 879] | 0.585 ± 0.3
22 | Cc1cc(C)c(/C=C2\C(=O)Nc3ccccc32)[nH]1 [Semaxanib (SU5416)] | -1.17 ± 0.77
23 | Cc1ccc(NC(=O)c2ccc(CN3CCN(C)CC3)cc2)cc1Nc1nccc(-c2cccnc2)n1 [Imatinib Mesylate (STI571)] | -1.25 ± 0.88
24 | C=CC(=O)N1CCC[C@@H](n2nc(-c3ccc(Oc4ccccc4)cc3)c3c(N)ncnc32)C1 | 0.337 ± 0.4
25 | COc1cccc(-c2cc(=O)c3ccccc3o2)c1N | 0.538 ± 0.2
26 | C[C@@H]1COC(Nc2ccc3ncnc(Nc4ccc(OCc5nccs5)c(Cl)c4)c3c2)=N1 [Varlitinib] | 0.0259 ± 0.81
27 | Cn1sc(=O)n(Cc2ccccc2)c1=O | 1.12 ± 0.94
28 | COCC(=O)NC/C=C/c1ccc2ncnc(Nc3ccc(Oc4ccc(C)nc4)c(C)c3)c2c1 | -0.356 ± 0.16
29 | Cc1ccc(S(=O)(=O)/C=C/C#N)cc1 | 0.177 ± 0.63
30 | CCc1cnn2c(NCc3ccc[n+]([O-])c3)cc(N3CCCC[C@H]3CCO)nc12 | 0.031 ± 0.76
31 | Cc1cnc(Nc2ccc(OCCN3CCCC3)cc2)nc1Nc1cccc(S(=O)(=O)NC(C)(C)C)c1 | -0.235 ± 0.43
32 | COc1cc2ncnc(Oc3ccc(CC(=O)Nc4cnn(C(C)C)c4)cc3)c2cc1OC | -0.525 ± 0.26
33 | CN(C[C@@H]1COCCO1)S(=O)(=O)Nc1ccc2ccc3ncc(-c4cnn(C)c4)cc3c(=O)c2c1 | -0.122 ± 0.42
34 | Cc1[nH]c(/C=C2\C(=O)Nc3ccc(S(=O)(=O)N(C)c4cccc(Cl)c4)cc32)c(C)c1C(=O)N1CCN(C)CC1 | -0.214 ± 0.72
35 | O=c1ccc2ccc(O)c(O)c2o1 [Daphnetin] | 1.53 ± 0.8
36 | Cn1c(=O)c(F)c(Nc2ccc(I)cc2F)c2c(=O)n(C[C@@H](O)CO)cnc21 | 1.04 ± 0.62
37 | N#CC1(c2ccc(NC(=O)c3cccnc3NCc3ccncc3)cc2)CCCC1 [Apatinib] | 0.121 ± 0.33
38 | Cn1cc(-c2ccc3ncc(Cc4ccc5ncccc5c4)n3n2)cn1 | 0.137 ± 0.93
39 | COc1cc(F)c(F)c(Nc2ccc(I)cc2F)c1NS(=O)(=O)C1(C[C@H](O)CO)CC1 [Refametinib (RDEA119, Bay 86-9766)] | -1.34 ± 1.7
40 | O=C(/C=C/c1ccc2ccccc2n1)c1ccncc1 | 0.276 ± 0.49
